Experimental data taken from ChEMBL document CHEMBL4513216, “Probing the Open Global Health Chemical Diversity Library for Multistage-Active Starting Points for Next-Generation Antimalarials” (ACS Infect Dis, 2020).
Out of some 69,000 compounds screened, about 8,600 (12%) showed an effect of 50% or more. Shown is part of a subset that was picked to be rich in strong results.

Each compound was assayed on Plasmodium berghei (assay: Screen against P. berghei liver stage (PbLuc), transformed with Luciferase, at 10uM). Conditions: tested at 10 uM.
Format: functional, HepG2
`O=C(NCCn1ccnc1)N1CCCC1c1cccs1` (stereo not drawn) was tested, and the INHIBITION was 7.333%. Compound `CN(CCNC(=O)Nc1cnn(C)c1)Cc1ccc(F)cc1` has an INHIBITION of 49.3%. Work on `CS(=O)(=O)CC(=O)NCC1OCCc2cn(CC3CC3)nc21` (stereo not drawn) yielded an INHIBITION of 54.7%. For `CCC1(CC)C(=O)NC(=O)N/C1=N/c1cccc(OC)c1`, the INHIBITION was 58.2%. Work on `CC(CNC(=O)c1ccc(Cl)cc1F)N1CCN(C)CC1` (stereo not drawn) yielded an INHIBITION of 25%. Work on `CCS(=O)(=O)N1CCC2(CCCN(c3ncc(F)cn3)C2)C1` (stereo not drawn) yielded an INHIBITION of 55.5%. With `CN1CCCN(c2ccc(F)cc2CNC(=O)c2ccsc2)CC1` the INHIBITION was 79.7%. `COCCN(Cc1cccs1)C(=O)c1ccc(=O)n(C)c1` gave an INHIBITION of -7.66%. With `CN1CCN(Cc2cccnc2)C(=O)C12CCN(CC1CCOC1)CC2` (stereo not drawn) the INHIBITION was 29.4%. Compound `Cc1cccc(NC2CCN(C(=O)Nc3ccccn3)CC2)n1` has an INHIBITION of 28.8%. `CCn1ccnc1CN1CCCN(C(=O)c2ccsc2)CC1` showed an INHIBITION of 16.165%. Compound `CC(CN1CCOC1=O)NC(=O)c1cccc(Cl)c1Cl` (stereo not drawn) has an INHIBITION of -28.9%. For `CCN(C)c1ccc(CNS(=O)(=O)CC2CCCO2)cc1F` (stereo not drawn), the INHIBITION was 24.4%. `CN(C)c1ncccc1CNS(=O)(=O)c1ccc(F)c(F)c1` gave an INHIBITION of 11.2%. `COc1cc(CN(Cc2ccccn2)CC(C)C)cc2c1OCO2` was tested, and the INHIBITION was 36.2%. In the case of `CCNC(=O)N1CCC(NC(=O)NCCc2cc3ccccc3o2)C1` (stereo not drawn), the INHIBITION is reported as -43.8%. In the case of `Cc1ccc(CN2CC[C@H]3CO[C@H](CN4CCCC4)[C@H]3C2)o1`, the INHIBITION is reported as 7.7%. `CCc1nc2ccccc2c(=O)n1CC1(O)CCNCC1` gave an INHIBITION of 28%. For `CCOc1ccc(-n2nnc(C(=O)O)c2-c2ccccn2)cc1`, the INHIBITION was -31.6%. In the case of `Cc1csc(CN2CC[C@H]3O[C@H](C(=O)Nc4cccnc4)CC[C@H]32)n1`, the INHIBITION is reported as 81.5%. Compound `Cc1nc(Nc2ncccn2)cc(C2CN(C(=O)c3cccnc3)C2)n1` has an INHIBITION of 37.6%. For `Cc1cccc(CO[C@@H]2CO[C@@]3(CCN(S(=O)(=O)N(C)C)C3)C2)n1`, the INHIBITION was 63.5%. `Cc1nc(N(C)C)ncc1C(=O)NCCCn1nccc1C1CC1` was tested, and the INHIBITION was 27.5%. `Cc1cc(CN2CCN(C(=O)NCc3csc(C)n3)CC2)no1` showed an INHIBITION of 26.4%. For `O=C(NCC1CCOCC1)[C@H]1C[C@@H]2CCN(Cc3ccncc3)C[C@@H]2O1`, the INHIBITION was 10%. `CC(C)CN1CCn2nc(CNc3ncnc4[nH]cnc34)cc2C1` gave an INHIBITION of 33%. Compound `CN1CCC(c2cccc(Cc3ccc(C(F)(F)F)cc3)n2)CC1` has an INHIBITION of 85.7%. In the case of `CC(C)=CCN1CCOC(Cn2cccn2)C1` (stereo not drawn), the INHIBITION is reported as 19.5%. Compound `CO[C@H]1CN(C(=O)c2ccc3c(c2)OCO3)[C@@H]2COC[C@H]12` has an INHIBITION of 1.48%. For `Cc1cc(-c2cnc(N3CCOCC3)nc2-c2ccc(C)s2)on1`, the INHIBITION was 53%. `NCC1Cc2cc(-c3nccc(N4CCC(O)CC4)n3)cc(F)c2O1` (stereo not drawn) gave an INHIBITION of 20.5%. Compound `Cn1cc(CN2CCC3(CCCN3Cc3cccnc3)CC2)cn1` has an INHIBITION of 29%. Work on `c1cncc(NCCNC2CCSCC2)c1` yielded an INHIBITION of -22.8%. For `CN1CCC(NC(=O)Nc2ccc(Cl)c(F)c2)C1=O` (stereo not drawn), the INHIBITION was -6.39%. `O=C(c1ccccc1)N1CCC[C@]2(C[C@@H](Oc3ncccc3F)CO2)C1` gave an INHIBITION of 5.96%. Work on `CC(=O)N[C@@H]1CN(C(=O)CC2CC2)C[C@H]1O` yielded an INHIBITION of 49.9%. Work on `Cn1c(C(N)=O)cc2c1CN(C(=O)C1CCCN(C3CCCC3)C1)CC2` (stereo not drawn) yielded an INHIBITION of 15.5%. `Cc1ccc(-n2ncc(C(=O)N3CCCC3c3cnn(C)c3)c2C)cc1` (stereo not drawn) gave an INHIBITION of 2.3%. For `COc1ccc(CC(=O)N2C[C@H]3CN(Cc4ccccn4)C[C@H]3C2)cc1`, the INHIBITION was 18.6%. For `CCOCCN1CCN(CC(O)c2ccc(F)cc2)CC1` (stereo not drawn), the INHIBITION was 37.9%. For `Cn1nc(C(=O)N2CCSCC2)cc1NC(=O)c1ccccc1`, the INHIBITION was 7.39%. `O=C(N[C@@H]1c2ccccc2C[C@@H]1O)C1CCN(Cc2ccco2)CC1` was tested, and the INHIBITION was 48.4%. Compound `CNc1nc2c(s1)C(c1cc(Cl)ccc1F)CC(=O)N2` (stereo not drawn) has an INHIBITION of 35.8%. `Cc1sc2nc(C(F)(F)F)nc(N3CCC(NS(C)(=O)=O)CC3)c2c1C` was tested, and the INHIBITION was 34.4%. `O=c1[nH]c(NC2CCCC2)nc2nccc(-c3ccco3)c12` gave an INHIBITION of -37.9%. Work on `O=C(CCNC(=O)c1ccoc1)Nc1cc(F)cc(F)c1` yielded an INHIBITION of 54.5%. In the case of `CN(C)CC(=O)N1Cc2cc(-c3cc[nH]n3)ccc2C1c1cnco1` (stereo not drawn), the INHIBITION is reported as -19.8%. Work on `COc1ccc2c(c1)OCC(Cc1ccnc(N)n1)C2` (stereo not drawn) yielded an INHIBITION of 11%. `Cc1ccc(C(C)NCc2cn(CCC(N)=O)c3ccccc23)cc1C` (stereo not drawn) gave an INHIBITION of 27.7%. For `c1cc(CN2CCC(c3nnc4n3CCCCC4)CC2)c2nonc2c1`, the INHIBITION was 64.4%. Work on `CC(C)(C)Oc1ccncc1NCc1cscn1` yielded an INHIBITION of 70.3%. `Cc1cnc(C(=O)N(C)[C@@H]2CCC[C@@H](Oc3ccccc3)[C@@H]2O)cn1` gave an INHIBITION of 17.1%. For `CSCC(=O)N1CCCN(Cc2cscn2)CC1`, the INHIBITION was 7.77%. `CCc1nc(CN(C(C)=O)C2CCN(CCc3ccncc3)C2)no1` (stereo not drawn) was tested, and the INHIBITION was 66.7%. Compound `CC(C)C(Sc1nccn1C1CC1)C(=O)NCc1cccnc1` (stereo not drawn) has an INHIBITION of 0.411%. `COCCN1CCC2(CC1)CC(NC(=O)CN(C)C)c1ccccc1O2` (stereo not drawn) was tested, and the INHIBITION was 54.3%. `COc1cc(NC(=O)c2ccc(C)cc2C)c(C(=O)N(C)C)cc1OC` gave an INHIBITION of -7.36%. With `CN(CC(O)C(F)(F)F)C(=O)Nc1cccc(Cn2cccn2)c1` (stereo not drawn) the INHIBITION was 13.8%. Work on `Cc1ccc(C(=O)N2CCc3c(CN4CCCC4)nn(C)c3C2)cc1C` yielded an INHIBITION of 44.3%. Compound `CN(CCO)CC1COCCN1C(=O)C1CCCCC1` (stereo not drawn) has an INHIBITION of 40.7%. `CCn1ccnc1CN1CCOC(Cn2cccn2)C1` (stereo not drawn) showed an INHIBITION of 37.9%. In the case of `O=C(NCCCN1CCc2ccccc2C1)c1ccccc1Cl`, the INHIBITION is reported as -7.31%. Compound `N#Cc1ccc(C(=O)NCCCNc2ccc(C(F)(F)F)cn2)cc1` has an INHIBITION of 42.7%. For `Cc1csc(N2CCN(C(=O)c3ccc(C)s3)CC2)n1`, the INHIBITION was 2.3%. Work on `CC(=O)NC1CCCN(C(=O)NCc2cc[nH]n2)C1` (stereo not drawn) yielded an INHIBITION of 31.9%. For `CC(C)OCCC(=O)N1CCN(CC(O)c2ccccc2)CC1` (stereo not drawn), the INHIBITION was -12.5%. `CS(=O)(=O)c1ccc(-c2cc(C3CC3)c(C#N)c(N)n2)cc1` gave an INHIBITION of -21.2%. For `CC(C)NC(=O)c1cccc(Oc2ccc3nncn3n2)c1`, the INHIBITION was 2.84%.
